Results as given in PubChem BioAssay.

target: Homeobox protein Hox-A13 (Mus musculus) (UniProt Q62424); test: disruptors of Hoxa13 oligonucleotide interaction – biochemical, fluorescence polarization, labeled oligonucleotide, primary screen (AID 1185); conditions: Hoxa13:DNA binding, 15 min, higher = more signal, called active from +8 up or from −8 down
Sequence (Q62424 whole entry, looked up): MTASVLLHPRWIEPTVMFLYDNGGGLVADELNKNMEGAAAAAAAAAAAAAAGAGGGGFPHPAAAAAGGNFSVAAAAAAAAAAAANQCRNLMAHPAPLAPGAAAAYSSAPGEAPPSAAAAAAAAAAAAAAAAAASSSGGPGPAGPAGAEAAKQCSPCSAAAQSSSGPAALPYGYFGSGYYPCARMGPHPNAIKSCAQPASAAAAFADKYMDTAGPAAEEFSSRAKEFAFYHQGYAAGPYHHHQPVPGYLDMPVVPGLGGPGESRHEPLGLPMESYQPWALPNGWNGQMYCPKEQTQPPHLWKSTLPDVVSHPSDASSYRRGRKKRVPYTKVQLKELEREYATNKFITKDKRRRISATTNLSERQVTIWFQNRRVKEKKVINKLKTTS

z-score, inactive:
COC(=O)[C@@]1(Cc2ccc(F)cc2)[C@H]2c3cc(C(=O)N(C)C)n(C)c3C[C@H]2CN1C(=O)c1ccccc1 -7.29
C=C(CCCC)C(=O)CC[C@H](OC(=O)c1ccccc1-c1ccccc1C(=O)O)c1ccc(OCCO)cc1 -6.36
N#Cc1ccc(NN2C(C(O)C3CC=CCC3)C=CC3C(=O)N(c4ccccc4)C(=O)C32)cc1 (stereo not given) -2.69
CCCC=C(CCC)[C@@H](NC(=O)OCC(C)C)c1ccc(C(=O)OC)cc1 -1.31
O=C(NCC(O)CO)[C@@]1(CCS(=O)(=O)c2ccccc2)N=C(c2ccc(OCCCO)cc2)O[C@H]1c1ccccc1 (stereo not given in full) -4.76
C=C(COC)C(=O)CC[C@@H](OC(=O)c1ccccc1-c1ccccc1C(=O)O)c1ccc(OCCO)cc1 -5.88
CC(C)C(CO)N1C(=O)[C@@H]2C3C(=O)OCCC/C=C\[C@H]3OC23C=CCN(Cc2ccccc2)C(=O)[C@@H]13 (stereo not given in full) -5.12
CN(C)CCCNC(=O)[C@@]1(C)c2ccccc2C(=O)N(Cc2ccc(OC(F)(F)F)cc2)[C@H]1c1ccc(CO)cc1 -1.98
CO[C@H]1O[C@H](CO)[C@@H](OC(=O)Nc2ccccc2-c2ccccc2)[C@H](OC(=O)Nc2ccccc2)[C@H]1OC(=O)Nc1ccccc1 -3.21
COC(=O)C(CC#Cc1ccc2c(c1)[C@]1(C(=O)N2)[C@H](C(=O)NC[C@H](O)c2ccccc2)[C@H]2C(=O)O[C@H](c3ccccc3)[C@H](c3ccccc3)N2[C@@H]1c1ccccc1OCCO)C(=O)OC -1.39
